Shown are actives, neighbours in structure and some others; about 18% of the full set was active somewhere.
Six1-Eya2 inh = Six1/Eya2 interaction inhibition; activity change, % (test concentration not listed); 360,000 tested, 0.56% active; Q15475+O00167; AlphaScreen GST-Six1/His-Eya2 binding, biochemical; active compounds read low; in the data active = activity change below about -65%; inconclusive = mostly about -30% to -63%
Target sequence (O00167 whole entry, looked up): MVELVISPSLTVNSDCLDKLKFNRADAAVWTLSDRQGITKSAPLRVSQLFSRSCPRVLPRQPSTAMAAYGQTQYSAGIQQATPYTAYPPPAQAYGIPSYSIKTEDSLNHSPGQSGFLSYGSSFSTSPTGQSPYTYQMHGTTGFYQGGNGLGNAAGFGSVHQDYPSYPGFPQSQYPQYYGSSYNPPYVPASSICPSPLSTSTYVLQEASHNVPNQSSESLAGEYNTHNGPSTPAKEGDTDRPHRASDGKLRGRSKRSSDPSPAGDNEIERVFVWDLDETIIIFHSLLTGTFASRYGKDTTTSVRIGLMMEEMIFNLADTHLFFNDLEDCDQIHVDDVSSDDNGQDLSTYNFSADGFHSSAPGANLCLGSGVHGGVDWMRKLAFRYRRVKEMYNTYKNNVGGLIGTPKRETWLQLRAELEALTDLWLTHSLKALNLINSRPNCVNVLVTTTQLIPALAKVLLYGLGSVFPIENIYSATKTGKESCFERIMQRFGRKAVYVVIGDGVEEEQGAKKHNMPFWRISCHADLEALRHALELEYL
Target sequence (Q15475 whole entry, looked up): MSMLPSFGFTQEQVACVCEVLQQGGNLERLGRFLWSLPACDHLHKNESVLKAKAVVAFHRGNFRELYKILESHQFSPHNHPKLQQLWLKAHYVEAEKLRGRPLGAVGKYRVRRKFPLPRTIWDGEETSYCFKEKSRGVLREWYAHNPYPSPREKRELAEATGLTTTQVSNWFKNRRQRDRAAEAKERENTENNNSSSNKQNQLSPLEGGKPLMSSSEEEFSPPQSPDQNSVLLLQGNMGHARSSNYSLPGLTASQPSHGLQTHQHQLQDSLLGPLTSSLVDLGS
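GST-Six1 + His-Eya2 (5X stock: 250/500 nM); Tris pH 8.0, 300 mM NaCl, 0.05% BSA, 0.02% Tween 20; GSH donor/Ni acceptor beads; 1 h 37 °C dark; AlphaScreen readout.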
DT40 TDP1 CPT = growth inhibition of DT40 Tdp1-/-;hTDP1 cells with camptothecin (screen for TDP1 inhibitors). Potency, µM (series often up to 46.2 µM), usual class: inhibitors. 420,000 tested, 12% active. chicken DT40 Tdp1-/-;hTDP1 cells + 20 nM CPT, ATP luminescence, 48 h; also: nearly all actives have a fitted effect of over 55% in size
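Chicken DT40 Tdp1-/- cells stably complemented with human TDP1 were seeded at 400 cells/well in medium containing 20 nM camptothecin, exposed to pin-transferred compounds, and grown at 37 °C for at least 48 hr. Viability was read as ATP luminescence.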
IL1B secr inh = blocks inflammasome-driven IL-1 beta release; 360,000 tested, 4.7% active; THP-1 LPS/ATP IL-1B secretion, AlphaLISA, 16 h; active compounds read low; activity change, % at 57.5 µM; AID 743279; in the data active = activity change below about -50%; inconclusive = mostly about -30% to -49%
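THP-1 cells pretreated 1 hr with compounds (up to 57.5 uM final), then stimulated with LPS (250 ng/mL final) plus ATP (1.25 mM final); secreted IL-1B measured by AlphaLISA after 16 hr, decreased signal indicating inhibition.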
TDP1 cell noCPT = qHTS for Inhibitors of human tyrosyl-DNA phosphodiesterase 1 (TDP1): qHTS in cells in absence of CPT; 420,000 tested, 15% active; AID 686978, 2013; DT40 Tdp1-/- hTDP1 cells, no CPT, ATP luminescence, 48 h; Potency, µM (titrated, usually from 46.2 µM), hits mostly inhibitors; also: nearly all actives have a fitted effect of over 55% in size
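Chicken DT40 Tdp1-/- cells stably complemented with human TDP1 were seeded at 400 cells/well with DMSO in place of 20 nM camptothecin. After compound pinning, cells grew at least 48 hr at 37 °C; viability read by CellTiter-Glo luminescence.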
TDP1 inh = TDP1 (human) enzyme inhibition; Q9NUW8; recombinant TDP1, AlphaScreen DNA substrate cleavage; Potency, µM (titrated, usually from 130 µM), actives largely listed as inhibitors; 350,000 tested, 0.28% active; AID 485290; also: nearly all actives have a fitted effect of over 40% in size
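Signal: AlphaScreen proximity between streptavidin donor and anti-FITC acceptor beads on intact substrate. Reaction: Tdp1 1 nM, substrate 15 nM final, 5 min RT after 15 min compound preincubation.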
CtBP-E1A blk = inhibitors of CtBP/E1A interaction | 340,000 tested, 0.49% active | activity change, % (concentration not given with the values) | AlphaScreen GST-E1A/His-CtBP binding, 1536-well; active compounds read low | AID 651724; in the data active = activity change below about -65%; inconclusive = mostly about -30% to -63%
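Protein mix (5X: 125 nM each GST-E1A, His-CtBP) was incubated with pinned compound 2 h at 37 deg C in dark, in 50 mM Tris pH 8.0 buffer with 300 mM NaCl. Glutathione donor and nickel acceptor beads followed; AlphaScreen signal read after 1 h.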
A number is an active result; n = inactive; u = inconclusive; x = no result given; [ ] = remark or other dose. Unless noted, calls follow the shape of the dose curve; as a rule, active = well fitted curve in the direction sought with a large enough effect; inconclusive = small, poorly fitted or top-dose-only effect, or another doubt; inactive = no such curve, though single readings can be large; an effect the other way counts as inactive or inconclusive.

SMILES	Six1-Eya2 inh	DT40 TDP1 CPT	IL1B secr inh	TDP1 cell noCPT	TDP1 inh	CtBP-E1A blk
COc1ccc(Cn2nc3n(c2=O)-c2ccccc2OC3)cc1	x	n	x	u	n	x
CCOc1ccc(CCNC(=O)c2ccc(C)c(N3CCCC3=O)c2)cc1OCC	n	n	n	u	n	x
CCOC(=O)c1c(NC(=O)c2cccnc2Cl)sc(C(=O)N(C)C)c1C	n	n	u	u	n	n
Cc1ccnc(NC(=O)Cc2c(F)cccc2Cl)c1	n	u	n	n	x	n
COCOCCn1cc(CN2CCS(=O)(=O)N(Cc3ccc(-c4ccc(OC)cc4)cc3)C(C)C2=O)nn1 (stereo not drawn)	n	20.6µM	n	11.6µM	x	n
CCC(C)NC(=O)Cn1ncc2c(C)n(Cc3ccc(F)cc3)c(C)c2c1=O (stereo not drawn)	x	23µM	x	u	n	x
C(=C\c1ccnc2ccccc12)/c1ccc(N2CCOCC2)cc1	x	1.8µM	x	1.3µM	x	x
CCOC(=O)N1CCC(N2Cc3cccc(C(=O)NC(C)c4ccc5c(c4)OCCO5)c3C2=O)CC1 (stereo not drawn)	n	u	n	23.1µM	n	n
CSc1ncc(Cl)c(C(=O)N(Cc2ccc(N(C)C)cc2)Cc2ccco2)n1	x	u	x	7.3µM	n	x
COc1ccc(/C=C(/NC(=O)c2ccccc2)C(=O)NCCN2CCOCC2)cc1OC	n	n	n	n	n	n
Cc1ccc(-n2ncc(C(=O)Nc3ccc4c(c3)OCCO4)c2C2CCN(C(=O)OC(C)(C)C)CC2)cc1	x	21µM	x	21µM	n	x
O=C(O)CSc1cc(NS(=O)(=O)c2ccc(Cl)cc2)c2ccccc2c1O	n	4.61µM	-84.2	2.31µM	x	u
CCOc1ccc(Nc2cc(C)c3ccccc3n2)cc1	n	u	n	u	x	n
CC1C(=O)N2CCCc3cc(NC(=O)C(=O)NCCc4c[nH]c5ccccc45)cc1c32 (stereo not drawn)	n	u	n	n	x	n
COc1ccccc1-c1csc(C(C)(O)c2cccc(F)c2)n1 (stereo not drawn)	n	13µM	n	16µM	x	n
Fc1ccc(-c2nc3ccccc3c3nc4ccccc4n23)cc1	n	u	n	u	n	n
CCCCn1c2c(c(=N)c3ccccc31)CCC2	n	u	n	u	n	n
COc1ccc(OC)c(/C=C/C(=O)OCC(=O)N2CCCCC2)c1	n	n	n	n	n	-77
CCOC(=O)Nc1ccc2c(CN3C(=O)NC(CC)(CC)C3=O)cc(=O)oc2c1	n	u	n	u	n	n
CCOC(=O)C1(CCCc2ccccc2)CCN(CCCn2cccn2)CC1	n	n	n	u	n	x
Cc1cn2nc(N)c3ccccc3c2n1	n	n	n	n	n	n
CCCCc1nc2ccccc2n2c(-c3ccc(OC)cc3)c3c(=O)n(C)c(=O)n(C)c3c12	x	u	x	18.4µM	n	x
C=Cn1ccnc1P(=S)(c1ccc2c(c1)c1ccccc1n2CC)c1nccn1C=C	n	29µM	u	u	n	n
Cc1cccc(Nc2nc(-c3ccncc3)cs2)c1	n	u	n	u	n	n
COc1ccccc1NC(=O)C1CCN(S(=O)(=O)c2ccc3c(c2)NC(=O)C(C)S3)CC1 (stereo not drawn)	n	u	n	u	n	x
SMILES	Six1-Eya2 inh	DT40 TDP1 CPT	IL1B secr inh	TDP1 cell noCPT	TDP1 inh	CtBP-E1A blk
Cc1ccc(NC(=O)CSCC(=O)N=c2sccn2C)cc1	n	n	n	u	n[0.505 µM]	n
COc1cc(O)c(C(=O)/C=C\c2ccc3c(c2)OCO3)c(OC)c1	x	x	x	x	n[21 µM]	x
CC1=C(C(=O)N(C(C)C)C(C)C)CC(CC(=O)NCCCCc2ccccc2)C(=O)N1CCCN1CCCC1=O (stereo not drawn)	n	n	n	n	x	n
O=C1CC(N2CCN(C3CC(=O)N(CCc4ccccc4)C3=O)CC2)C(=O)N1CCc1ccccc1 (stereo not drawn)	n	u	n	u	n	n
CN(C)Cc1ccccc1-c1nc(NCc2ccccc2)c2ccccc2n1	x	16µM	x	6.5µM	n	x
O=Cc1ccccc1C=O	x	9.4µM	x	u	x	x
Cc1nc([N+](=O)[O-])c(Br)n1CC(=O)c1ccc2ccccc2c1	n	20.6µM	-120.1	20.6µM	n	n
O=C(CC(=O)Nc1cccc(Cl)c1)N/N=C\c1ccccc1	n	u	n	0.29µM	n	n
COc1ccc(NC(=O)CSc2nnc(CN3CCOCC3)n2-c2ccccc2)cc1Cl	n	u	n	n	n	n
O=C(Nc1ccccc1)c1ccccc1NC(=O)c1ccccc1C(=O)O	n	n	n	n	x	n
COCCNC(=S)N(CCc1c(C)[nH]c2ccc(F)cc12)Cc1cccnc1	n	n	n	n	x	n
O=C(COc1ccc(Cl)cc1)NCCc1ccccn1	n	n	n	n	n	n
O=C(c1cc2cc(F)ccc2[nH]1)N1CCN(Cc2ccc3c(c2)OCO3)CC1	n	u	n	u	n	n
CCOC(=O)N1CCN(C(=O)c2ccc(N(C)S(=O)(=O)c3ccc(C)cc3)cc2)CC1	n	u	n	u	n	n
CC(C)c1nc2cc(C(=O)N(C)C3CCOCC3)ccc2o1	n	n	n	n	n	n
CCOc1ccccc1Nc1ncnc2ccc(Br)cc12	n	u	n	u	x	n
Cc1ccc(SCC(=O)c2c(C)nc3ccccn23)cc1	n	21µM	u	10µM	n	n
CCSC1=N/C(=C\c2ccccc2)C(=O)N1c1ccc(OC)cc1	n	u	n	21µM	n	n
CCCCOC(=O)c1[nH]c2c(c1C)C(=O)CC(c1cc(OC)c(OC)c(OC)c1)C2 (stereo not drawn)	n	6.51µM	n	5.17µM	n	n
COc1cccc(C2C=C(c3ccc(C)c(C)c3)Nc3nnnn32)c1OC (stereo not drawn)	x	5.2µM	x	3.7µM	n	x
COc1ccc(CNCc2ccc(C)cc2)c(OC)c1	n	u	n	u	x	n
O=C(Nc1ccccc1)C1=C(c2ccccc2)S(=O)(=O)CCS1(=O)=O	u	0.058µM	-95.5	0.0259µM	n	n
O=[N+]([O-])c1ccc(N2CCN(C(=S)Nc3ccc(F)cc3F)CC2)cc1	n	6.51µM	n	8.2µM	n	n
COc1ccc(CCNC(=O)c2cc(C(=O)c3cc(Cl)ccc3O)cn(CCc3ccc(OC)cc3)c2=O)cc1	n	10µM	n	10µM	n	n
C=CC(=O)Nc1cccc(Oc2cc(Cl)nc3[nH]ccc23)c1	n	16.4µM	-72.5	u	n	n
CCC(CC)NC(=O)COC(=O)c1cc(SC)ccc1Cl	n	n	n	n	n	n
Cc1ccccc1-n1c(SCC(=O)Nc2ccccc2)nc2nc3c(cc2c1=O)CCCC3	n	u	n	16µM	n	n
COc1ccc(C(C#N)=C2C=C(Cl)C(=NO)C=C2Cl)cc1	n	3.3µM	n	2.6µM	x	n
